About 2,100 (3.2%) of roughly 65,000 compounds showed an effect of 50% or more. The median lay at about -52%. Shown is part of a subset that was picked to be rich in strong results.

The assay deals with Plasmodium falciparum. Kind of assay: Screen against P. falciparum Asexual Blood Stage (ABS), at 5uM. In kind it is functional, Dd2. The following applies: tested at 5 uM.
For the molecule `Cc1ccccc1N1CCCN(C(=O)CC2CN(C(C)C)CCO2)CC1` (stereo not drawn), the INHIBITION is 11.3%.

For `CC(C)(C)n1ncc2c(=O)[nH]c(N3CCC4(CCCCC4)C3)nc21`, the INHIBITION is 52.6%.

Regarding `O=c1c(NCc2ccncc2)c(NCC(O)CN2CCOCC2)c1=O` (stereo not drawn), the INHIBITION is -27%.

In the case of `CC(C)(O)CN1CCN(C(=O)c2cccc3cccnc23)CC1`, the INHIBITION is 24.5%.

Turning to `O=C(CC1CC1)N1C[C@H]2CN(CC3CC3)C(=O)[C@H]2C1`, the INHIBITION is reported as -64.7%.

`COCCN1CCC2(CC1)CC(NC(=O)CN(C)C)c1ccccc1O2` (stereo not drawn): the INHIBITION is listed as 67.7%.

For the molecule `COc1ccc(S(=O)(=O)C2CCN(C(=O)c3cc(C)cs3)CC2)cc1`, the INHIBITION is -23.3%.

On to `Cn1cnc2c1C(COCC1CC1)CN(Cc1ccc3c(c1)OCO3)C2` (stereo not drawn), for which the INHIBITION is listed as 41.1%.

With `COCc1noc(CN2CCCCC2CCc2cccs2)n1` (stereo not drawn), the INHIBITION is given as -172%.

Regarding `Cc1nn(C)c(N2CCOCC2)c1CNC1CCc2cc(F)ccc21` (stereo not drawn), the INHIBITION stood at 40.1%.

As to `CCNC(=O)[C@@H]1C[C@H](N)CN1c1cc(C(F)(F)F)nc(N(C)C)n1`, the INHIBITION is 20.4%.

With `c1cnnc(N2CCCC(NCc3nnc(-c4ccco4)o3)C2)c1` (stereo not drawn), the INHIBITION is given as -31.5%.

For the molecule `Cc1cnn(CCNCc2ccccc2OCc2ccccn2)c1`, the INHIBITION is given as 67%.

With `COc1ccc(NC2CCc3c2[nH]c(=O)n(C2CCCCC2)c3=O)cc1` (stereo not drawn), the INHIBITION was determined as -98.2%.

Turning to `COc1ccc(OCCc2sc(C3(O)CCCNCC3)nc2C)cc1` (stereo not drawn), the INHIBITION is given as 5.84%.

For the molecule `CN(Cc1ccncn1)C(=O)C1(Oc2ccc(Cl)cc2)CCNCC1`, the INHIBITION was -74.1%.

As to `Cc1cnn(CCNCC(O)COc2cc(Cl)ccc2Cl)c1` (stereo not drawn), the INHIBITION is 58%.

In the case of `COCC(=O)N1C[C@H]2CNC[C@@]2(C(=O)NCc2cc(C)n[nH]2)C1`, the INHIBITION is 4.75%.

Take `CCC[C@@H]1CN(Cc2cc3c(cc2OC)OCO3)C[C@H]1C(=O)O`: the INHIBITION is on record as -43.7%.

For `Cc1noc(C)c1C(=O)NCC1CCCCN1Cc1ccccc1` (stereo not drawn), the INHIBITION is -3.72%.

As to `O=C(c1ccsc1)N1C[C@@H]2OCCN(CCN3CCCC3)[C@@H]2C1`, the INHIBITION is reported as -116%.

In the case of `CC(C)N(CC1CCCN(Cc2ccon2)C1)C(=O)OC(C)(C)C` (stereo not drawn), the INHIBITION is given as -5.65%.

Regarding `COCCCNC(=O)CN1CCOC(c2ccccc2)C1` (stereo not drawn), the INHIBITION is -41.4%.

As to `NC(=O)c1ccn(COc2ccccc2Cl)n1`, the INHIBITION was -63.1%.

For the molecule `CC(=O)N1CCN(CCNc2ncc(Br)cc2C)CC1`, the INHIBITION is reported as -22.7%.

With `COc1cc(CN2CCCC(Nc3cccc(F)c3)C2)cc(OC)c1O` (stereo not drawn), the INHIBITION is listed as 36.9%.

As to `CN(C)S(=O)(=O)N1CCCC(c2nccnc2-c2cccc(Cl)c2)C1` (stereo not drawn), the INHIBITION turned out to be -85.8%.

`CN1CCC(c2cccc(Cc3ccc(F)cc3)n2)CC1`: the INHIBITION is listed as 0.302%.

`NC(=O)Cn1cc(NC(=O)N2CCN(c3ccc(F)cc3)CC2)cn1`: the INHIBITION is recorded as -40.9%.

Turning to `CCOc1ccccc1CNC1CCCN(Cc2noc(C)n2)C1` (stereo not drawn), the INHIBITION is 48.7%.

For `O=C(N1CCCC1)N1CCC[C@]2(C[C@@H](OCc3ccncc3)CO2)C1`, the INHIBITION is reported as -71.6%.

With `CC(C)(C)c1nc(NS(=O)(=O)c2cccc(F)c2)no1`, the INHIBITION is -71.4%.

Regarding `COc1ccc(CNC(C)c2cccc(Cl)c2)c(OC)c1OC` (stereo not drawn), the INHIBITION is listed as 43.3%.

Turning to `COc1ccccc1NCc1cscn1`, the INHIBITION was -46.4%.

Take `Cc1cccc(C(=O)N2CCC[C@]3(C[C@@H](OCC4CC4)CO3)C2)n1`: the INHIBITION is reported as -156%.

On to `CC(C)N1CCO[C@@H]2CN(S(=O)(=O)c3cccs3)CC[C@@H]2C1`, for which the INHIBITION is on record as 52.1%.

With `Cc1n[nH]c(NC(=O)c2ccc(COCC(F)(F)F)cc2)c1C`, the INHIBITION is listed as -94.3%.

With `COCCC1CN(c2nc(-c3ccccc3)nc3c2CCNC3)CCO1` (stereo not drawn), the INHIBITION was -21.7%.

For the molecule `CN(Cc1ccccc1F)C(C(N)=O)c1ccccc1` (stereo not drawn), the INHIBITION is -90%.

As for `CC(C)c1nc(CN2CCCC2CN2CCCC2)cs1` (stereo not drawn), the INHIBITION is 68%.

Take `CS(=O)(=O)NCCCN1CCCC1Cc1ccccc1` (stereo not drawn): the INHIBITION was -29%.

Turning to `Cc1ccc(CN2CC[C@H]3OCC[C@@H](C(=O)N4CCCCO4)[C@@H]3C2)o1`, the INHIBITION is recorded as -9.16%.

For the molecule `CC(C)(CNC1CCCN(Cc2ccccn2)C1)CN1CCOCC1` (stereo not drawn), the INHIBITION is given as -82.2%.

On to `CNC(=O)C1(c2cnccn2)CCCN1C(=O)c1cccc(C)n1` (stereo not drawn), for which the INHIBITION was -80.1%.

Take `c1nc2n(c1CN1CCCC1)CCN(C1CCOCC1)CC2`: the INHIBITION was determined as -7.43%.

With `COc1cc(C(=O)N2CCCC(n3ccnc3)C2)cc2c1OCCO2` (stereo not drawn), the INHIBITION is -16.1%.

As to `O=C(c1csc(I)c1)N1CCc2c(ncn2C2CC2)C1`, the INHIBITION is listed as -41.85%.

As to `c1ccc(N2CCC(NCc3cccc4cn[nH]c34)C2)cc1` (stereo not drawn), the INHIBITION was -37.2%.

Take `CN1CCC2(CC1)CC(NC(=O)c1csnn1)c1ccccc1O2` (stereo not drawn): the INHIBITION is recorded as -8.75%.

`CCNCCOc1ccc(-c2cc(N)nc3[nH]ccc23)cc1`: the INHIBITION is recorded as 51.3%.

For the molecule `Cc1ncsc1C(=O)NCc1ccnc(N2CCN(C)CC2)c1`, the INHIBITION was 62.9%.

Turning to `N#Cc1cccnc1NCCc1cc(F)cc2c1OCOC2`, the INHIBITION was -127%.

On to `CCN(CC)C1CCN(C(=O)c2cc3cc(C)cc(C)c3nc2C)CC1`, for which the INHIBITION is reported as 56.8%.

With `Cc1cc(C(=O)N[C@H]2CN(CCO)C[C@@H]2C2CC2)sc1C`, the INHIBITION stood at 60.8%.

Consider `CCn1ccnc1CN1CCN(C(C)C(=O)N2CCCC2)CC1` (stereo not drawn), for which the INHIBITION is recorded as -81.3%.

For `CC(C)COC(=O)N1CC(=O)N(CCc2ccccc2)CC(O)C1` (stereo not drawn), the INHIBITION is recorded as -47.8%.

Regarding `O=C(CO)N1CCCC2(CCN(c3ccsc3)C2=O)C1` (stereo not drawn), the INHIBITION is on record as -104%.

On to `O=S(=O)(c1ccc(-c2cnco2)cc1)N1CCC2(CCCNC2)C1` (stereo not drawn), for which the INHIBITION was 47%.

The values are drawn from ChEMBL document CHEMBL4513216, “Probing the Open Global Health Chemical Diversity Library for Multistage-Active Starting Points for Next-Generation Antimalarials” (ACS Infect Dis, 2020).
